The list is not random: actives were taken first. Their share in the collection is about 3.5%.
ATG4B inh: ATG4B protease inhibitors, primary screen, biochemical, fluorescence, uHTS | Cysteine protease ATG4B (Homo sapiens), Q9Y4P1 | ATG4B cleavage of LC3-PLA2, NBD-HPC fluorescence, 1 h | inhibition, % at 8.33 µM | actives 0.51% (n = 340,000); in the data active means inhibition above about 40%
Target sequence (Q9Y4P1 whole entry, looked up): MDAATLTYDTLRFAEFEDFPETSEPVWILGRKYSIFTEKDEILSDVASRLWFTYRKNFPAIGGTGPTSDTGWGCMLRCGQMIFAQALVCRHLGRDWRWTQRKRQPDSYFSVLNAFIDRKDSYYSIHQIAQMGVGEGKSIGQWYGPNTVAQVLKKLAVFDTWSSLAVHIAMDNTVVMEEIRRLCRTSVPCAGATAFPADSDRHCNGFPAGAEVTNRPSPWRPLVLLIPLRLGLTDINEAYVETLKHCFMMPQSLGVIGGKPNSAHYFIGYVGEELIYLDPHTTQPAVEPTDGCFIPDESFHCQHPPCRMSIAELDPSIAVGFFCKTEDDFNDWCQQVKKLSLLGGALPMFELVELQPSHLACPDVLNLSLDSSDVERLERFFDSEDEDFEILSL
Myeloid diff 2: induction of myeloid progenitor differentiation, primary screen, cell-based, flow cytometry, MLPCN library | ER-HoxA9 myeloid progenitors, lysozyme-GFP differentiation | calls only at 10 µM | actives 1% (n = 360,000) | AID 624256, 2012;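 active means normalized GFP-positive differentiation at or above the plate's own cutoff, the solvent-only control mean plus 3 SD; inconclusive means no clear call, values can overlap the other calls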;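 further: cells exposed to compound for four days before flow analysis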
CHRM1 antagonist: human M1 muscarinic receptor antagonists, primary screen, CHO-K1 cells, Fluo-8 calcium fluorescence, 1536-well | CHO-K1 hM1, ACh EC80 antagonist | actives 1.3% (n = 360,000) | AID 588852, 2011 | inhibition, % at 3 µM | Muscarinic acetylcholine receptor M1 (Homo sapiens), P11229;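 active means percent inhibition above its own plate's cutoff, namely the mean of that plate's compound wells plus 3 SD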;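 further: peak over basal fluorescence ratio during 140 s after agonist addition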
M1 ag: human M1 muscarinic receptor agonists, primary screen, Fluo-8 calcium fluorescence, CHO-K1 cells, HTS | Muscarinic acetylcholine receptor M1 (Homo sapiens), P11229 | CHO-K1 hM1, agonist mode; 0% DMSO, 100% acetylcholine EC100 | activation, % at 3 µM | actives 0.33% (n = 360,000);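 active means activation above the run's mean compound activation plus 3 SD, cut at about 16% in these data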;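 further: peak over basal fluorescence ratio within a 140 s kinetic read after compound addition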
M1 PAM: human M1 muscarinic receptor positive allosteric modulators, primary screen, CHO-K1 cells, Fluo-8 calcium fluorescence, 1536-well. CHO-K1 hM1, ACh EC20; 0% = ACh EC20, 100% = maximal ACh. actives 0.088% (n = 360,000). activation, % at 3 µM. AID 588819, 2011; in the data active means activation above about 19%, passing the limit was not always enough
SKN-1 inh: suppressors of acrylamide-induced Pgst-4::GFP reporter in worms, primary screen, SKN-1 inhibitor project, whole organism, uHTS, GFP/RFP fluorescence ratio, strain VP596; inhibition, % at 21.8 µM; AID 624304, 2012; actives 0.49% (n = 360,000); C. elegans VP596 Pgst-4::GFP/RFP ratio, 24 h;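 active means interference check ratio from 0.5 to 1.5 plus GFP to RFP signal ratio inhibition reaching or exceeding a fixed threshold, cut at about 30% in these data, passing the limit was not always enough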
ATG4B confirm: ATG4B protease inhibitors, retest, confirmation, biochemical, fluorescence, single concentration; shares compounds with ATG4B inh; ATG4B protease fluorescent substrate cleavage assay; inhibition, % at 8.33 µM; actives 92% (n = 320); AID 504757, 2011; in the data active means inhibition above about 39%
PLA2 ctr: PLA2 enzyme inhibition, counter-screen for ATG4B inhibitor project, biochemical, single concentration, uHTS hits; shares compounds with ATG4B inh; purified PLA2, NBD-C6-HPC fluorescence, 45 min; inhibition, % at 8.33 µM; actives 66% (n = 1,600); AID 588402, 2011; in the data active means inhibition above about 50%
Hits are given with their value; n = inactive; u = inconclusive; x = not tested or not shown.

SMILES	ATG4B inh	Myeloid diff 2	CHRM1 antagonist	M1 ag	M1 PAM	SKN-1 inh	PLA2 ctr	others
COc1cc(NC(=S)Nc2cccc(Cl)c2Cl)c(OC)cc1Cl	40	n	n	n	n	n	60
COc1ccc(NCc2ccsc2)cc1	n	n	n	n	n	n	x
Cc1c(Cl)cccc1NC(=O)COC(=O)c1c2c(nc3ccccc13)CCN(Cc1ccccc1)C2	74	n	n	n	n	n	85
COc1cc(OC)cc(-c2nnc(Nc3nc4c(F)cccc4s3)o2)c1	57	n	n	n	n	n	n	ATG4B confirm=51
COc1cc(NCCCn2cnc3c(OC)ncnc32)cc(OC)c1OC	x	n	n	n	n	n	x
COc1ccccc1OCC(=O)NC1CCCc2ccccc21 (centres undefined)	n	n	n	n	n	n	x
O=C(Nc1ccccc1C(=O)N1CCCCCC1)c1ccc(F)cc1	n	n	n	n	n	n	x
Cc1noc(C)c1S(=O)(=O)Nc1ccc2c(c1)C(=O)N([C@H](C)CO)C[C@H](C)[C@@H](CN(C)C(=O)NC1CCCCC1)O2	n	n	n	n	n	n	x
Cc1cc(C)c2sc(N(CCCN(C)C)C(=O)c3ccc(S(=O)(=O)N(C)Cc4ccccc4)cc3)nc2c1	42	n	n	n	n	n	n
Oc1ccc(N=Nc2nc(-c3ccccc3)c(-c3ccccc3)[nH]2)cc1	48	n	n	n	n	n	n	ATG4B confirm=67
Cc1cccc(C(=O)Nc2sc(-c3ccccc3)cc2C(=O)O)c1	68	n	n	n	n	n	75
CCc1nc2ccc(C(=O)N(C)CCCN(C)C)cn2c1N(CC)CCOC	x	n	n	n	n	n	x
COc1ccc(C(C)(NC(C)=O)c2nc(-c3ccccc3OC)cs2)cc1 (centres undefined)	x	n	n	n	n	n	x
COc1cnc(SCc2c(Cl)cccc2Cl)nc1Cl	50	n	n	n	n	n	n	ATG4B confirm=59
O=C(CN1CCN(C(=O)c2cccc(S(=O)(=O)N3CCCC3)c2)CC1)Nc1cccc(F)c1	n	n	n	n	n	n	x
CC(=O)Nc1cccc(-c2cc(NC(C)=O)c3ncc(-c4ccc(C(C)=O)cc4)n3c2)c1	x	n	n	n	n	n	x
CCOC(=O)C1(NC(=O)C2(NC(=O)CN3C(=O)c4ccccc4C3=O)CCCC2)CCCC1	n	n	n	n	n	n	x
Cc1nn(-c2ccccc2)c(Cl)c1/C=N/Nc1ccc(S(=O)(=O)Nc2ccccc2C(=O)O)cc1[N+](=O)[O-]	67	n	n	n	n	n	n
CC(C)=CCOc1ccc2c(C)c(CC(=O)N3C[C@H]4C[C@@H](C3)c3cccc(=O)n3C4)c(=O)oc2c1C	n	n	n	n	n	n	x
CC(C)(C)c1ccc(COC(=O)Nc2ccc(F)cc2)cc1	n	n	n	n	n	n	x
Cc1cc(NCc2ccc(F)cc2Cl)n2nnnc2n1	48	n	n	n	n	n	n	ATG4B confirm=70
CCCCn1c2ccccc2c2cc(CC(N)=O)ccc21	62	n	n	n	n	n	74
Cc1cccc(NC(=S)NC2CC3CCCC(C2)N3Cc2cccs2)c1C (centres undefined)	49	n	n	n	n	n	59
O=C(CCl)NN=C(c1ccccc1)c1ccccc1	n	n	n	n	n	n	x

Screening data deposited in PubChem by several laboratories.
